# GPR151 ag: activators of human GPR151, primary screen, cell-based, PathHunter beta-arrestin, luminescence. activation, % at 11.2 µM. PathHunter beta-arrestin GPR151 cells. 650,000 tested, 1% active. G-protein coupled receptor 151 (Homo sapiens), Q8TDV0; in the data active = activation above about 4.9%;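 also: 0% = median of compound wells and 100% = cells with positive control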
# FBW7 act: FBW7 E3 ligase activators, primary screen, biochemical, AlphaScreen, human; F-box/WD repeat-containing protein 7 (Homo sapiens), Q969H0; AlphaScreen FBW7–phospho-cyclin E peptide binding, activator screen; normalized activity (activation), % at 26.1 µM; 650,000 tested, 0.13% active; in the data active = normalized activity above about 1.9%;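 also: purified mutant Fbw7 with reduced substrate affinity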
# MITF primary: MITF inhibitors, primary screen, biochemical, AlphaScreen, human | inhibition, % at 2.6 µM | Microphthalmia-associated transcription factor (Homo sapiens), O75030 | 650,000 tested, 0.91% active | AlphaScreen MITF homodimerization, bead proximity signal; in the data active = inhibition above about 50%;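 also: 0% = vehicle wells with protein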
# TEAD-YAP block: TEAD-YAP interaction inhibition, primary screen, TEAD-YAP interaction inhibitor project, luminescence, HEK-TIYL cells; TEAD-Gal4/YAP UAS-luciferase luminescence; inhibition, % at 9.12 µM; 640,000 tested, 1.4% active; AID 1259422, 2018; in the data active = inhibition above about 32%;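 also: 0% = median of test compound wells and 100% = reference inhibitor wells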
# GPR151 confirm: GPR151 activators, triplicate retest, confirmation, cell-based, PathHunter beta-arrestin, luminescence. GPR151 PathHunter beta-arrestin cells, 90 min; % of EA-reagent control over plate median. activation, % at 11.2 µM. shares compounds with GPR151 ag. 6,700 tested, under 10 active;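 active = mean percent activation across replicates above the confirmation screen cutoff of 4.91%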
# GPR119 ag: GPR119 activators in beta-arrestin cells, counter-screen for GPR151 activator project, cell-based, PathHunter beta-arrestin, luminescence, triplicate; shares compounds with GPR151 ag; 90 min; 0 = compound-well median, 100 = enzyme-acceptor control; activation, % at 11.2 µM; 6,700 tested, 0.3% active; AID 1508611, 2020;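 active = mean percent activation in the counterscreen above 29.09%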;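 also: counterscreen on off-target GPR119 to flag nonselective hits from the GPR151 activator screen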
# Target sequence (Q8TDV5 whole entry, looked up): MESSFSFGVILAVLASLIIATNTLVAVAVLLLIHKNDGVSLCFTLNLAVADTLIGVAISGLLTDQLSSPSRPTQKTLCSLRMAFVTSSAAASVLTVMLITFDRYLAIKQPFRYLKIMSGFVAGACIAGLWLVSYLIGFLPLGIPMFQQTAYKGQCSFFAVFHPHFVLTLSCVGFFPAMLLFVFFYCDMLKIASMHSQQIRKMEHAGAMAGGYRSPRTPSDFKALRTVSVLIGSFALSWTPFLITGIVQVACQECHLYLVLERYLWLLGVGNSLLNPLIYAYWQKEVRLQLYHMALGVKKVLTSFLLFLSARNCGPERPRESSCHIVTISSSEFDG
# The depositor's hits bear a star; . = no result given; ! = not active in a repeat. Sampled rows, rich in hits. Any-hit rate of the full collection: about 3.4%.
SMILES,GPR151 ag,FBW7 act,MITF primary,TEAD-YAP block,GPR151 confirm,GPR119 ag
CCCCc1ccc(C(=O)Nn2c(-c3ccc(F)cc3)nc3ccccc3c2=O)cc1,0,0,-3,-6,.,.
Cc1ccc(N2C(=S)NC3c4cc(Cl)cc(Cl)c4OC2(C)C3C(=O)N(C)C)cc1 (stereo not given),-2,1,34,12,.,.
CCCc1nnc(SCc2ccc(Br)cc2)n1N,8.4*,0,0,-8,-1,10
CSc1ccccc1C(=O)NCC1Cc2cc(-c3nc(C)cnc3C)cc(F)c2O1 (stereo not given),1,0,-5,1,.,.
O=C(Nc1ccc(S(=O)(=O)NC2CCCCC2)cc1)Nc1cccc(Cl)c1,5.1*,0,13,8,0,11
Cc1cc(Nc2ccc(Oc3ccccc3)cc2)nc(NCCCN2CCCC2=O)n1,6.8*,0,5,15,-1,3
CCOc1ccc(C2C(C(=O)OC3CCCCC3)=C(C)NC3=C2C(=O)CCC3)cc1OC (stereo not given),1,0,-7,4,.,.
COc1cccc(-c2cc(C(=O)Nn3cnnc3)c3ccccc3n2)c1,5.1*,0,0,11,0,1
Cc1ncn(-c2ccc(Nc3nccc(-c4cc(C#N)cc(NC5CCOCC5)c4)n3)cc2)n1,0,1,22,-2,.,.
COc1ccc(C2C(C(N)=O)=C(C)Nc3ncnn32)cc1OC (stereo not given),5.1*,0,3,-3,1,10
C=CCN1C(=O)C2C(C(=O)NCc3ccc(F)cc3)C3C=CC2(O3)C1C(=O)NC(C)(C)C (stereo not given),0,0,2,9,.,.
CCN(CC)c1ccc(/C=N/N2C(=O)c3ccccc3C2=O)c(O)c1,8.3*,0,-72,4,0,2
CCOC(=O)C1CCN(/C=C2\C(=O)NC(=O)N(c3ccc(C)cc3)C2=O)CC1,-1,0,8,-3,.,.
CCCCNCCCOc1cc(C)ccc1C,5.0*,0,2,4,0,1
COc1cc(/C=C/C(=O)OCC(=O)N(Cc2ccccc2)C(C)(C)C)ccc1OCC#N,0,0,3,8,.,.
CCOC(=O)/C(N=Nc1sc(C(=O)OCC)c(C)c1C(=O)OCC)=C(\O)CCl,6.7*,0,3,-5,1,-3
CCN(CC)CCCCNc1ncc2cc(-c3cc(OC)cc(OC)c3)c(NC(=O)NC(C)(C)C)nc2n1,5.3*,.,5,.,-1,4
Cc1cc(-c2cnc(N3CCCC3)nc2C2CCCN(C(=O)C3CC3)C2)on1 (stereo not given),1,0,-6,-21,.,.
Cn1c(=O)[nH]c(=O)c2c1nc(N1CCN(c3cccc(Cl)c3)CC1)n2Cc1ccccc1,5.3*,0,-15,1,2,6
Cc1ccc(SCC(=O)O/N=C(\N)c2cccc([N+](=O)[O-])c2)cc1,5.2*,0,3,4,0,1
Cc1cc(Nc2ccccc2)nc(Nc2ccc(-n3ccnc3)cc2)n1,4,0,-2,-1,.,.
O=C(Nc1ccc2c(c1)OCO2)c1ccc(=O)n(Cc2ccc(F)cc2)c1,0,0,-10,-4,.,.
CC1=CC(C)C2COC(c3ccccc3O)C1C2 (stereo not given),5.3*,0,-1,3,0,-5
COc1ccc(C2C(C(C)=O)=C(C)N=c3s/c(=C/c4ccccc4)c(=O)n32)cc1 (stereo not given),8.8*,0,8,4,-1,-5
O=C(Nc1ccccc1C(=O)NNc1ccccc1)c1ccc([N+](=O)[O-])cc1,-5,0,6,-2,.,.
SMILES,GPR151 ag,FBW7 act,MITF primary,TEAD-YAP block,GPR151 confirm,GPR119 ag
Cc1ccc(N(C(=O)NC(=O)Nc2c(C)cc(C)cc2C)S(=O)(=O)c2ccccc2)cc1,2,0,7,9,.,.
COc1ccccc1Cc1noc(-c2cc(Cl)ccc2OC)n1,6.3*,0,7,1,0,-3
CC(C)=NNC(=O)c1ccc(Cl)cc1,12*,0,7,-34,0,2
CC(C)n1c2ccccc2c2n[nH]c(=S)nc21,6.7*,0,-14,-4,0,-1
COc1cc(Br)cc(CN2CCN(C=O)CC2)c1O,7.3*,0,-18,4,1,2
O=C(CN1C(=O)c2cccc([N+](=O)[O-])c2C1=O)OCc1ccc(Cl)cc1,7.3*,1,2,-1,0,-8
N#C/C(=C\c1c[nH]c2ccccc12)c1nc2ncc(Br)cc2[nH]1,1,0,3,-7,.,.
COc1cc(CNc2ncn[nH]2)cc(Cl)c1OC,2,0,-5,-2,.,.
O=C1CN(CC(=O)Nc2ccc(Cl)c(Cl)c2)CCN1,1,0,15,0,.,.
COc1ccc(S(=O)(=O)N2CCN(c3ccccc3F)CC2)cc1Cl,12*,0,-3,2,-1,-2
COc1cc(CNc2ncn[nH]2)ccc1OCc1cccc(C)c1,5.1*,0,-11,-29,-1,-6
O=C(CSCCc1ccccn1)Nc1ccccc1Cl,8.0*,0,2,-13,0,0
COc1ccc(NC(=O)c2sc(=S)[nH]c2N)cc1,5.0*,0,-4,-31,-1,-12
O=c1cc(CSc2nc3ccccc3s2)nc2sccn12,-1,0,13,-56,.,.
O=C(COc1ccccc1[N+](=O)[O-])Nc1sc2c(c1C(=O)NCc1ccccc1)CCCC2,-1,0,15,-5,.,.
N#C/C(=C\Nc1cccc(C(F)(F)F)c1)c1nc(-c2cc3cc([N+](=O)[O-])ccc3oc2=O)cs1,0,0,-7,-3,.,.
O=C(Nc1cc(-c2cccs2)nn1CCO)C1c2ccccc2Oc2ccccc21,8.0*,0,0,4,0,9
COc1ccc(-c2nc3ccc(C(=O)NC4CCCCCCC4)cc3nc2-c2ccc(OC)cc2)cc1,0,0,-7,2,.,.
COC(=O)c1ccc(Cn2cnc3c(nnn3-c3cc(C)cc(C)c3)c2=O)o1,5.0*,0,-14,-3,0,1
CCCCCNC(=O)c1ccc(N2CCc3ccccc32)c([N+](=O)[O-])c1,-1,0,25,-7,.,.

# Assay outcomes: PubChem, The Scripps Research Institute Molecular Screening Center
